Among all 310,000 compounds or so, about 14,000 (4.5%) showed an effect of 50% or more. Effects have a minus sign here. What follows is part of a selection rich in strong results, with near analogues and random picks from the rest.
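Further: peak tail current of the secondary pulse compared with the same well before compound.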

The experiment deals with human ether-à-go-go-related gene (hERG) potassium channel (human, UniProt Q12809). Description: primary screen, population patch clamp on CHO cells stably expressing hERG; higher = less effect of the substance.
human ether-à-go-go-related gene (hERG) potassium channel, sequence (Q12809 whole entry, looked up): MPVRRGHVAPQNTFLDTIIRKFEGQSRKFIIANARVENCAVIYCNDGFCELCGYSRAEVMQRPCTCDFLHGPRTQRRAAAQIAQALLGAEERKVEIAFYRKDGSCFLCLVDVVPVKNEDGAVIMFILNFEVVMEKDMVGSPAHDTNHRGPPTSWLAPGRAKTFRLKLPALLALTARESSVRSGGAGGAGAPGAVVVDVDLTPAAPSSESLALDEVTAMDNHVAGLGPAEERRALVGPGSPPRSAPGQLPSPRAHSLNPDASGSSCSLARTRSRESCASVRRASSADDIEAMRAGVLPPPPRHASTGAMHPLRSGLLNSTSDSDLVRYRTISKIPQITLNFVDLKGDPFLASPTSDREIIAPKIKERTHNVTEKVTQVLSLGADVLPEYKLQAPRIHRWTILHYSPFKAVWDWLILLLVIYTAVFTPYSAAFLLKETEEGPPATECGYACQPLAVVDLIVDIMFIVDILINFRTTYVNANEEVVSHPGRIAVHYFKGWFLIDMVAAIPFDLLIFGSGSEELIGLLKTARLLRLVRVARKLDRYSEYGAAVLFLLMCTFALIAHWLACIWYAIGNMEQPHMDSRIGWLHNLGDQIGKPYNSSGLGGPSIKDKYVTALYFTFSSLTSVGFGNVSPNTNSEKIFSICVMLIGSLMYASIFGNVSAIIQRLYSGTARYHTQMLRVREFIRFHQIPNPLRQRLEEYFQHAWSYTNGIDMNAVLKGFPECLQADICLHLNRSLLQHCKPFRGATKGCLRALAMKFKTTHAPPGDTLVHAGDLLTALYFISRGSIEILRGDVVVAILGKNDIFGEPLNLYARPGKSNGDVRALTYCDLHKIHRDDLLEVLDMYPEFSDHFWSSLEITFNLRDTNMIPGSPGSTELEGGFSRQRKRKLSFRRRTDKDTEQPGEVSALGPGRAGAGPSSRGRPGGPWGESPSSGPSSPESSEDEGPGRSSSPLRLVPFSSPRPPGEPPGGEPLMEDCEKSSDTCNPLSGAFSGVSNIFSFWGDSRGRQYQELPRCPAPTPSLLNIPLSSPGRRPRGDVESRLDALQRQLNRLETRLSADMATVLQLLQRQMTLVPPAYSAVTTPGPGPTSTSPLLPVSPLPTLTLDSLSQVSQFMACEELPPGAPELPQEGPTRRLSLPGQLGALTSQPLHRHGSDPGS
On to `Cc1cc(C(=O)NC2CC(C)(C)Cc3c2cnn3-c2ccccc2)n[nH]1` (stereo not shown), for which the “hERG current change (%, negative = inhibition) at 10uM” value turned out to be -19.2%.
The result for `COc1ccc(NC(=O)c2ccc(NC(=O)CSc3nccc(=O)[nH]3)cc2)cc1` reads 15.4%.
The figure for `CC(=O)c1c(C)[nH]c(C(=O)OCc2cc(=O)n3cc(Br)ccc3n2)c1C` is -3.69%.
The figure for `O=C(NCCN1CCOCC1)c1ccc(Cl)c(Cl)c1` is -2.39%; for `Cc1ccc(CN2CCSCC2)c(C)c1` it is 16.9%.
Take `CC(C)CNS(=O)(=O)c1ccc(CCC(=O)N2CCN(c3ccccc3)CC2)cc1`: the “hERG current change (%, negative = inhibition) at 10uM” value is given as -91.3%.
The result for `c1ccc(-c2nc(CSc3nnc(-c4cccs4)o3)cs2)cc1` reads -9.61%; that for `C=CCN1C(=O)c2ccc(C(=O)N3CCN(S(=O)(=O)c4cccc([N+](=O)[O-])c4)CC3)cc2C1=O`, -30.4%.
The result for `Cc1ccc(/C=C/C(=O)Nc2cccc(S(=O)(=O)N3CCOCC3)c2)o1` reads -19.9%; that for `CCCC(=O)N1CCC(Cc2ccccc2)CC1`, 9.83%; that for `O=c1cc(CO)oc(C(Nc2ccccn2)c2ccc(F)cc2)c1O` (stereo not shown), 9.87%.
The figure for `CCc1ccc(N2CC(C(=O)OCC(=O)Nc3ccc([N+](=O)[O-])cc3)CC2=O)cc1` (stereo not shown) is -36.9%; for `O=C(NCCCN1CCCCCC1)c1ccc(N2CCCC2=O)cc1` it is 16.4%; for `Cc1cccc(N2CCN(C(=O)Cn3nc(C)n4cccc4c3=O)CC2C)c1` (stereo not shown) it is 1.19%.
`CC(=O)NC1CC2CCCC(C1)N2S(=O)(=O)c1ccccc1` (stereo not shown): the “hERG current change (%, negative = inhibition) at 10uM” value turned out to be 16.3%.
The figure for `CCOc1ccc(N2CC(C(=O)Nc3ccc(F)cc3F)CC2=O)cc1` (stereo not shown) is -3.45%; for `COc1ccc(OC)c(/C=N/NC(=O)c2ccc[n+](CC(=O)c3ccccc3)c2)c1` it is 15.3%.
The result for `COC(=O)C(Cc1c[nH]c2ccccc12)NC(=O)c1cncc(Br)c1` (stereo not shown) reads 1.85%; that for `Cc1ccc(NC(=S)NCCc2c[nH]c3ccccc23)cc1`, -1.12%.
Take `O=C(N[C@@H](c1ccccc1)[C@@H]1C[C@H]1C(=O)O)OCc1ccccc1`: the “hERG current change (%, negative = inhibition) at 10uM” value came to 15.1%.
The result for `COc1cc(/C=N/NC(=O)C(=O)NCC2CCCO2)cc(Cl)c1O` (stereo not shown) reads 31.8%; that for `Cc1c(C)c(C)c2[nH]c(=S)[nH]c2c1C`, 24.9%.
Regarding `CC(C)O.CCc1nnc(NS(=O)(=O)c2ccc(NC(=O)C(c3ccccc3)c3ccccc3)cc2)s1`, the “hERG current change (%, negative = inhibition) at 10uM” value is 2.36%.
The figure for `O=C(COc1ccc(S(=O)(=O)NC2CCCCC2)cc1)NC1CC1` is 3.4%.
The figure for `COc1cc(OC)c(CN2CCC(CO)(CCOc3ccccc3)CC2)c(OC)c1` is -86.4%; for `CN(C)CCCNCCNC(=O)/C=N\O.Cl` it is -65.4%.
The result for `O=C(NC(=S)NCC1CCCO1)c1ccc([N+](=O)[O-])cc1` (stereo not shown) reads -16.6%; that for `Cc1ccc(-c2nnc(SCC(=O)N/N=C/c3ccc(C)s3)n2-c2ccc(C)cc2)cc1`, -17.4%; that for `O=C(CN1CCN(S(=O)(=O)c2ccc(Cl)cc2)CC1)NC1CC1`, 1.82%.
`O=C(CSc1nnc(-c2ccc(OC(F)F)cc2)o1)N1CCOCC1`: the “hERG current change (%, negative = inhibition) at 10uM” value is recorded as -57%.
The result for `CCCn1c(C2CC(=O)N(c3ccc(C)cc3)C2)nc2ccccc21` (stereo not shown) reads -52.9%; that for `O=C(CSc1ccc(-c2ccco2)nn1)Nc1cccc(F)c1`, -55.2%; that for `Cc1cccn2cc(CCNS(=O)(=O)c3ccc([N+](=O)[O-])cc3)nc12`, -22.7%.
The result for `Cc1ccccc1C(=O)c1cccn1CC(=O)NCCC1=CCCCC1` reads 20.5%.
The figure for `Cc1cccc(OCCCC(=O)Nc2ccc(S(=O)(=O)N3CCCC3)cc2)c1` is -21.3%; for `Nc1nc(NC(=O)c2ccccc2)nn1-c1ccccc1` it is -70.9%.
As for `Cc1cc(C)cc(N(CCC#N)C(=O)COC(=O)CCc2c[nH]c3ccccc23)c1`, the “hERG current change (%, negative = inhibition) at 10uM” value was determined as -32.6%.
The result for `CCCCCC(C)NC(=O)c1cc(S(=O)(=O)N2CCCCC2)ccc1N1CCOCC1` (stereo not shown) reads -70.9%; that for `CC(=O)c1sc(-c2ccc(F)cc2)cc1NS(=O)(=O)c1ccc(C)cc1`, 7.93%.
The figure for `CNCC(O)CN1CCN(c2ccccc2OC)CC1.Cl` (stereo not shown) is 12.7%.
The figure for `COc1ccc(C(=O)N2CCC(O)(c3ccc(F)cc3)CC2)cc1OC` is -38.6%; for `O=C(CSc1nc(-c2ccccc2)nn1C(=O)c1ccccc1)Nc1cccc([N+](=O)[O-])c1` it is 2.83%; for `CCn1c(N2CCN(C(=S)Nc3ccc(OC)cc3)CC2)nc2ccccc21` it is -68.3%.
As for `CCN(Cc1ccccc1)C1CCN(Cc2ccccc2)CC1`, the “hERG current change (%, negative = inhibition) at 10uM” value was -14.9%.
The figure for `Cn1c(N2CCNCC2)nc2ccccc21` is -15.7%; for `CCCCn1nnc(NC(=S)NC(=O)c2cccs2)n1` it is 9.16%; for `Cc1nn2c(C(F)(F)F)cc(-c3ccc(Cl)cc3)nc2c1C(=O)N1CCOCC1` it is -13.6%.
The figure for `COc1ccc(C(CNC(=O)CCNC(=O)c2ccccc2OC)N2CCCC2)cc1` (stereo not shown) is -14.1%.
The figure for `CCc1ccccc1NC(=O)CN1CCN(C(=O)CNC(=O)c2ccc(-c3ccccc3)cc2)CC1` is -57%.
As to `CCOc1ccc(S(=O)(=O)N(C)CC(=O)NCc2ccc3c(c2)OCO3)cc1`, the “hERG current change (%, negative = inhibition) at 10uM” value is reported as -64.4%.
The result for `O=C1C2CCCN2C(=O)N1CCCCN1CCN(c2cccc(C(F)(F)F)c2)CC1` (stereo not shown) reads -60.9%; that for `CC(C)(C)S(=O)(=O)/C(C#N)=N/Nc1ccc(C#N)cc1`, 22.1%; that for `CCCCCn1c(=NC(=O)c2ccco2)c(C(=O)OCC)cc2c(=O)n3ccccc3nc21`, -73.5%.
The figure for `Cc1ccc(S(=O)(=O)NCc2ccccc2)cc1C(=O)N(C)CC(=O)Nc1c(Cl)cccc1Cl` is -30.4%; for `Cc1cc(Cl)ccc1NC(=O)CN1C(=O)C(=O)N(C2CCCC2)C1=O` it is -5%.
The result for `COc1ccc(C(=O)NC2CC3CCCC(C2)N3CC(C)C)cc1` (stereo not shown) reads -34.7%; that for `CC1CCN(c2nc(-c3ccc(F)cc3)cc(C(F)(F)F)n2)CC1`, 15.6%.
As to `CCCCn1c(O)c(C(C)=NCCN2CCCCC2)c(=O)[nH]c1=O`, the “hERG current change (%, negative = inhibition) at 10uM” value is listed as -21.7%.

For the origin of these results see PMC4336329 (PLoS ONE, 2015).
